NRP1-CendR mod – alters CendR peptide binding to human NRP-1; FAM-RPARPAR peptide binding to NRP-1, fluorescence polarization; 360,000 compounds, 0.85% hits; AID 602438; O14786; inhibition, % at 25 µM;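 active = inhibition or corrected inhibition above about 18%, plus a signal ratio from 0.5 to 1.5, limit read from the data, passing the limit was not always enough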
ADAM17 inh – inhibitors of human ADAM17; P78536; recombinant ADAM17, EDANS/DABCYL FRET peptide cleavage; inhibition, % at 6.95 µM; 370,000 compounds, 0.83% hits; AID 720648;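 active = inhibition above the mean of compounds lying between control limits plus 3 SD, set per campaign, cut at about 8.5% in these data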;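 also: 0% = DMSO-only wells as the low control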
APOBEC3A inh – human APOBEC3A DNA deaminase inhibition; 330,000 compounds, 0.41% hits; inhibition, % at 20 µM; P31941; AID 493011; recombinant A3A, FAM/TAMRA ssDNA deamination fluorescence;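 active = at least 40% inhibition at 20 µM here, with at most 30% in a related deaminase screen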;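 also: plate controls were A3A with DMSO for no effect and wells lacking A3A enzyme for full effect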
A3G deaminase – APOBEC3G (human) deaminase inhibition. recombinant A3G, ssDNA deamination FAM/TAMRA fluorescence. inhibition, % at 20 µM. 330,000 compounds, 0.28% hits. AID 493012;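 active = inhibition of at least 40% at 20 µM, with no more than 30% in the related APOBEC3A deaminase screen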;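 also: plate controls were DMSO wells with A3G for no effect and wells lacking A3G enzyme for full effect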
Target sequence (Q9HC16 whole entry, looked up): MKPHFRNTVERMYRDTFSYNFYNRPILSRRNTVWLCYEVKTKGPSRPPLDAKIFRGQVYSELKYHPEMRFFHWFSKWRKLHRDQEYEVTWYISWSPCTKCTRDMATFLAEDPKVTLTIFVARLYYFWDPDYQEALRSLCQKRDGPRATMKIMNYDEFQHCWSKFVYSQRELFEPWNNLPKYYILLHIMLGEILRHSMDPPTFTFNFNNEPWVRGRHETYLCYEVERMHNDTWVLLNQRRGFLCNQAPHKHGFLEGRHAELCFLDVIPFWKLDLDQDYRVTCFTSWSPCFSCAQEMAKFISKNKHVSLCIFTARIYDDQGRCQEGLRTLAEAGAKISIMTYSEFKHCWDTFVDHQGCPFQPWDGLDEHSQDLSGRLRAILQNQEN
ADAM10 inh – inhibitors of human ADAM10; AID 720582; recombinant ADAM10, EDANS/DABCYL FRET peptide cleavage, 3 h; inhibition, % at 7 µM; 370,000 compounds, 0.62% hits;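 active = inhibition above a per-campaign cutoff equal to the mean of compounds falling between control-based bounds plus 3 SD, cut at about 20% in these data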;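 also: 0% = DMSO wells while the 100% control is not disclosed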
The depositor's hits bear a star; · = no result given. The list is not random: actives were taken first. Their share in the collection is about 2.4%.

SMILES | NRP1-CendR mod | ADAM17 inh | APOBEC3A inh | A3G deaminase | ADAM10 inh
O=S(=O)(c1ccccc1)c1nc(-c2ccc(F)cc2)oc1N1CCOCC1 | 22* | -2 | 3 | -3 | -4
O=C(Nc1cccc([N+](=O)[O-])c1)C1C2CC/C=C\CCC21 (stereo not given) | 41* | -2 | -4 | -6 | 10
CCCCOc1ccc(C(=O)NC2CCCCN(C)C2=O)cc1 (stereo not given) | · | -3 | · | · | -2
Cc1cccc(C(=O)Nc2c(-c3ccccc3)nc3ncccn23)c1 | · | -77 | · | · | -257
Nc1cc(Cl)ccc1Oc1ccc(Cl)cc1 | -5 | 3 | 2 | -5 | 14
COC/C=C/C1=CC2=CC(=O)C(C)(OC(=O)c3cnc4ccccc4n3)C(=O)C2=CN1Cc1ccco1 (stereo not given) | 30* | 0 | 3 | -1 | -7
Cc1ccc(-n2nnnc2-c2cnc(-c3cccnc3)nc2C(F)(F)F)cc1 | 20* | -1 | -3 | -2 | 5
O=C(CN1C(=O)NC(Cc2ccccc2)C1=O)Nc1ccc(OC(F)(F)F)cc1 (stereo not given) | 34* | 2 | 10 | 0 | -3
Cc1ccc(S(=O)(=O)NCC(=O)N2CCN(c3ccc(F)cc3)CC2)cc1 | 2 | -3 | 3 | -7 | 8
COC(=O)[C@]12C[C@H](CC(=O)N3CCC(c4ccccc4)CC3)C(=O)N(Cc3ccco3)C1=C[C@H](COCc1ccccc1)O[C@@H]2C | · | 3 | · | · | 4
CN1CCN(C(c2ccc(Br)cc2)c2cc(Cl)c3cccnc3c2O)CC1 (stereo not given) | 5 | 20* | -1 | -5 | 24*
NC(=O)c1c(N)[nH]c(C(=O)c2ccccc2)c1-c1ccccc1Cl | · | -2 | · | · | -7
COc1cccc(C(=O)NCCS(=O)(=O)N2CCN(c3ccccc3)CC2)c1OC | 25* | -6 | · | · | -2
COC(=O)c1c(C)c2c(C)cc3ccccn3c-2c1C(=O)OC | 35* | -16 | -2 | 0 | -19
O=C(CSc1nnc(-c2cccnc2)n1-c1ccccc1)Nc1ccc2c(c1)OCCO2 | · | 0 | · | · | 6
COC1=C[C@H](C(=O)NCc2ccc(OC)cc2)C(C)C(c2ccccc2)CC1=O (stereo not given in full) | · | -2 | · | · | -6
COc1cccc(CNC(=O)[C@H]2CCCN2C(=O)[C@H]2CCCN2C(=O)c2ccc(C)c(C)c2)c1 | · | -2 | · | · | 1
CCCc1c(-c2cccc(Br)c2)ncn1CCc1ccccc1OC | · | 4 | · | · | -7
COc1ccc(C2CC(=O)C(C(c3ccc(O)cc3)C3C(=O)CC(c4ccc(OC)cc4)CC3=O)C(=O)C2)cc1 (stereo not given) | · | · | 31 | 10 | ·
CC/C(=N\NC(=O)c1c[nH]c2ccccc12)c1cccs1 | 30* | 1 | 0 | 7 | 3
COc1ccc(C2(C)NC(=O)N(CC(=O)Nc3ccc(S(=O)(=O)N4CCCC4)cc3)C2=O)cc1 (stereo not given) | 6 | -2 | 0 | -5 | 1
O=C(NCc1ccc(F)cc1)c1cccnc1C(=O)O | 27* | 1 | -4 | -7 | -2
CC(C)CN(C(=O)CCc1ccccc1Cl)c1c(N)n(Cc2ccccc2)c(=O)[nH]c1=O | 12 | -4 | 4 | -9 | 0
C=C1CCN([C@@H](CC(C)C)C(=O)NCc2ccccc2)S(=O)(=O)c2ccccc21 | 27* | 0 | 1 | -10 | -3
CCCCNc1ccc2c(c1)OC[C@H](Cc1ccccc1)NS2(=O)=O | · | -2 | · | · | -10
SMILES | NRP1-CendR mod | ADAM17 inh | APOBEC3A inh | A3G deaminase | ADAM10 inh
CO/N=C/c1ccc(N2CCN(C(=O)c3ccc(Cl)cc3Cl)CC2)c([N+](=O)[O-])c1 | -13 | 7 | -3 | -3 | 20*
COC/C=C/C1=CC2=CC(=O)C(C)(OC(=O)c3cnc4ccccc4n3)C(=O)C2=CN1CCOC (stereo not given) | 32* | 0 | -3 | -7 | -6
CC(C)(C)c1ccc(-c2cn(C[C@H](Cc3ccccc3)n3c(=O)c4ccccc4n3Cc3ccno3)nn2)cc1 | · | -27 | · | · | -87
O=C(O)c1ccc(S(=O)(=O)/N=C2\C=C(Nc3ccccc3F)C(=O)c3ccccc32)cc1 | 19* | 2 | 1 | -8 | -11
Oc1ccc2ccccc2c1CN1CCCCC1 | 26* | -28 | · | · | -110
COc1cc(S(=O)(=O)N2CCOCC2)ccc1NC(=O)COC(=O)c1cc(OC)c(OC)c(OC)c1 | -6 | 1 | 21 | 2 | -1
O=c1oc2ccccc2cc1-c1nc(-c2cccs2)cs1 | 133 | -8 | 0 | -2 | -15
CC(C)(C)OC(=O)CN1C(=O)S/C(=C\c2ccc(-c3cccc(C(=O)O)c3)o2)C1=O | · | · | 45* | -11 | ·
S=c1[nH]c(-c2ccccc2)cn1/N=C/c1ccc(Br)cc1 | 0 | -1 | -2 | -7 | -2
O=C(CSc1nnc(CNC(=O)c2ccco2)o1)Nc1cccc(F)c1 | 19* | 2 | 1 | 2 | 8
Cc1onc(-c2ccc(Cl)cc2Cl)c1-c1csc(COc2ccccc2)n1 | 27* | 1 | 0 | -8 | -4

Bioassay records deposited in PubChem by several laboratories.
